Results filed as inconclusive are left out. Unmarked numbers belong to inactive results. The source made the active and inactive calls. Calls follow the shape of the dose curve; as a rule, active = well fitted inhibition curve with a large enough effect; inconclusive = small, poorly fitted or top-dose-only effect; inactive = flat fitted curve, though single readings scatter.
% is scaled to controls: 0 for no effect and ±100 for the full control effect; potency is read from the fitted curve at half-maximal effect.

This assay has as its system astro (control astrocytes). The assay is described as follows: Drug repurposing screens with cells derived from glioblastoma tumor samples (AID 1345199). Also: nearly all actives have a fitted effect of over 40% in size. Particulars: viability, ATP luminescence, 48 h; series mostly up to 45.9 µM; activity, negative = cell killing: at the top concentration. As to the method: CD133+ cells were isolated from GBM patient biopsies and cultured as neurospheres. Neurospheres from four patients were used to screen the NCATS pharmaceutical collection (NPC) library of approved drugs and bioactive compounds. […] The neurospheres were incubated with drugs for 48 hours in 1536-well format, then assayed with an ATP content cell viability assay. […] These hits were cherry picked to confirm activity in the four original GBM lines screened plus three other slower growing GMB lines (unable to yield enough cells for a full primary screen). Variable activities of the confirmed primary hits in the different GBM patient lines were observed. The patient line 206 responded to the greatest number of compounds and line 923 responded to the least amount of active compounds.
For `CCN(CC)C(C)C(=O)c1ccccc1` (stereo not given), the “activity, negative = cell killing” value is -4.54%.
Take `OC(O)C(Cl)(Cl)Cl`: the “activity, negative = cell killing” value is -11.3%.
On to `C[C@@H]1O[C@@H](O[C@@H]2C=C3CC[C@@H]4[C@H](CC[C@]5(C)[C@@H](c6ccc(=O)oc6)CC[C@]45O)[C@@]3(C)CC2)[C@H](O)[C@H](O)[C@H]1O`, for which the Potency is 0.0282 µM (active).
For the compound `CC[C@H]1C[C@H]2[C@@H]3CCC4=CC(=O)CC[C@@H]4[C@H]3CC[C@]2(C)[C@H]1O`, the “activity, negative = cell killing” value is -25.1%.
The same measure, in the same setting: the same measure for `CN(C)CCc1c[nH]c2cccc(O)c12`: -18% [at 91.6 µM]; for `CCC1(c2ccccc2)CCC(=O)NC1=O` (stereo not given): -18.5%.
Same read-out and setting: next, `COc1cc(CC(C)N)cc2c1OCO2` (stereo not given): -17.9% [at 108 µM].
Turning to `Cc1nnc2n1-c1sc(CCc3ccc(CC(C)C)cc3)cc1C(c1ccccc1Cl)=NC2C` (stereo not given), the Potency is 35.5 µM (active).
Consider `COP(=S)(OC)Oc1ccc(S(N)(=O)=O)cc1`, for which the “activity, negative = cell killing” value was -15%.
On the same count and under the same terms, the same measure for `O=C(O)Cc1ccccc1`: -19.3%; for `COc1cc(C[C@@H](C)N)c(OC)cc1Br`: -28.8% [at 108 µM]; for `O=c1n(Cl)c(=O)n(Cl)c(=O)n1Cl`: -9.56%.
Still for that read-out and setting: the same measure for `COC(=O)C1=CCCN(C)C1`: -9.57%.
As to `COc1cc(N)c(Cl)cc1C(=O)NC1CN2CCC1CC2` (stereo not given), the “activity, negative = cell killing” value was -18.1%.
Same read-out and setting: the same measure for `CC(=O)OC1(c2ccccc2)CCN(CCc2ccccc2)CC1`: -14.1% [at 108 µM]; for `CNC(=O)NC(O)C(Cl)(Cl)Cl` (stereo not given): -4.37%.
Still for that read-out and setting: next, `CCCCC1C(=O)NC(=O)N(C2CCCCC2)C1=O` (stereo not given): -13.3%; `CCNc1nc(Cl)nc(NCC)n1`: 1.76%; `CC(Cc1ccccc1)NCc1ccccc1Cl` (stereo not given): -9.9%.
On the same count and under the same terms, next, `Cc1cccc(Cc2cnc[nH]2)c1C`: -22.6%; `Oc1c(Br)cc(Br)cc1Br`: -14.4%.
On to `O=C(N[C@H]1N=C(c2ccccc2F)c2cccc3c2N(CC3)C1=O)c1cc2ccccc2[nH]1`, for which the “activity, negative = cell killing” value was -21.6%.
Consider `CCN(Cc1ccc(Cl)nc1)/C(=C/[N+](=O)[O-])NC`, for which the “activity, negative = cell killing” value was -18%.
On the same count and under the same terms, next, `COc1ccc2[nH]cc(CCN(C(C)C)C(C)C)c2c1`: -12.2% [at 108 µM]; `COc1ccc(OC)c(CC(C)N)c1` (stereo not given): -19.3% [at 108 µM]; `CC[C@H]1C[C@@H]2C[C@H]3c4[nH]c5ccc(OC)cc5c4CCN(C2)[C@@H]13`: -23.6% [at 91.6 µM].
The same measure, in the same setting: next, `O=C(CCCN1CCC(n2c(=O)[nH]c3ccccc32)CC1)c1ccc(F)cc1`: -18.4% [at 21.2 µM]; `NCc1cccnc1`: -10.8%; `CCN(CC)Cc1nccn1-c1ccc([N+](=O)[O-])cc1C(=O)c1ccccc1Cl`: -0.691%.
The same measure, in the same setting: the same measure for `CCCCCCCCC(=O)NCc1ccc(O)c(OC)c1`: -8.88%; for `NC(=O)CN1CCCC1=O`: -17.8% [at 21.2 µM].
Turning to `c1ccc2nc(N3CCNCC3)ccc2c1`, the Potency is 12.6 µM (active).
As to `C[C@]12CC[C@H]3[C@@H](CC=C4C[C@@H](O)CC[C@@]43C)[C@@H]1CC[C@@H]2O`, the “activity, negative = cell killing” value was -27.7%.
Still for that read-out and setting: next, `C[C@H]1CNCCc2ccc(Cl)cc21`: -12.5%; `CCC1(CC)C(=O)NC(=O)NC1=O`: -16.7%; `O=C(NC(=O)c1c(F)cccc1F)Nc1cc(Cl)c(OC(F)(F)C(F)C(F)(F)F)cc1Cl` (stereo not given): -16%.
Turning to `CN1[C@@H]2CC[C@H]1CC(OC(=O)c1cc(Cl)cc(Cl)c1)C2` (stereo not given in full), the “activity, negative = cell killing” value is -22.6%.
On the same count and under the same terms, the same measure for `CN1C(=O)[C@@H](NC(=O)c2cc3ccccc3[nH]2)N=C(c2ccccc2)c2ccccc21`: -29.7%.
The same measure, in the same setting: the same measure for `CCCC[N+]1(C)[C@@H]2CC(OC(=O)[C@H](CO)c3ccccc3)C[C@H]1[C@@H]1O[C@@H]12` (stereo not given in full): -14.3%.
The same measure, in the same setting: next, `COP(=O)(OC)C(O)C(Cl)(Cl)Cl` (stereo not given): -18%.

Values taken from PubChem BioAssay (NCATS).
